# In PubChem BioAssay (NCATS):
# Unmarked numbers belong to inactive results. Inconclusive results are not listed. Calls of active or inactive are those of the source. Unless noted, calls come from the whole dose curve; as a rule, active = well fitted curve in either direction with a large enough effect (not every such curve was filed as active); inconclusive = small, poorly fitted or top-dose-only effect, or another doubt; inactive = flat fitted curve, though single readings scatter.
# How the values were obtained:
# [1] = target: Lysosomal acid glucosylceramidase (Homo sapiens) (UniProt P04062); test: Glucocerebrosidase-p2 (AID 348; in the data active = potency below about 10 µM; note: potency is the fitted concentration of half-maximal effect); conditions: purified GBA, blue fluorogenic substrate, 40 min
# Procedure, shortened: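 Compounds titrated from 0.6 nM upwards against 0.2 nM enzyme in pH 5.9 citric acid/KH2PO4, taurocholate, tween-20; blue fluorogenic substrate 80 uM, 40 min room temperature, stopped and read Ex 365/Em 440 for AC50.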
# [2] = AP1 Signaling Pathway (AID 357); conditions: ME-180 AP-1-bla reporter, EGF-induced, beta-lactamase ratio, 5 h; at 7.69 µM (top of the series) unless noted; note: % is set by controls: 0 for no effect and ±100 for the full control effect
# Procedure, shortened: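 AP-1-bla ME-180 cells with beta-lactamase reporter under AP-1 response element, stimulated with EC50 EGF; compounds titrated, 5 hours at 37 degrees Celsius. CCF4 read at 460/530 nm ratio; positive and negative modulators judged by AC50.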
# [3] = target: Cytochrome P450 1A2 (Homo sapiens) (UniProt P05177); test: p450-cyp1a2 (AID 410; calls by dose curve; note: potency is the fitted concentration of half-maximal effect;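 for activity change, negative = inhibition: -100% = full effect of reference inhibitor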); conditions: recombinant CYP1A2, luciferin-ME demethylation, luminescence; series mostly up to 57 µM
# Procedure, shortened: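 Human CYP1A2 (20nM) demethylated Luciferin-ME at its Km (100uM) in 100mM KPO4. After 10 min compound preincubation, NADPH regeneration ran the reaction 60 min at room temperature. Luciferin was read by luminescence, normalized to 57 uM furafylline.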
# [4] = NFAT Signaling Pathway (AID 444); conditions: Jurkat NFAT-bla M1, carbachol, beta-lactamase ratio, 5 h; at 7.69 µM (top of the series) unless noted;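 note: carbachol stimulus at about its EC50 of 1 µM final; % is set by controls: 0 for no effect and ±100 for the full control effect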
# Procedure, shortened: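 Read-out: CCF4 FRET ratio (460 nm/530 nm) after 1 h RT dye loading, used for %activity and AC50 from titration series. Cells: Jurkat NFAT-β-lactamase/M1 line, treated with compound plus 1 uM carbachol for 5 h, 37 °C.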
# [5] = target: Glucocorticoid receptor (Homo sapiens) (UniProt P04150); test: GR-GFP Redistribution (AID 450;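 active = compounds whose dose series gives a full or clear partial fitted curve of increased nuclear translocation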; note: potency is the fitted concentration of half-maximal effect); conditions: U2OS GR-GFP nuclear translocation, laser cytometry, 2 h
# [6] = target: Glucocorticoid receptor (Homo sapiens) (UniProt P04150); test: GR-EFC Redistribution (AID 451; calls by dose curve; note: potency is the fitted concentration of half-maximal effect); conditions: CHO-K1 GR-EFC translocation, beta-gal luminescence, 2 h
# Procedure, shortened: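 Translocation of GR-ED fusion to nuclear EA restores b-gal, read by luminescence after 1 h room-temperature detection. Engineered CHO-K1 biosensor cells, 1,000/well, exposed 2 h at 37 C to titrations up to 46 uM final.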
# [7] = target: Mitogen-activated protein kinase 10 (Mus musculus) (UniProt Q61831); test: JNK3 AlphaScreen Assay (AID 530); conditions: JNK3 lysate, c-Jun phosphorylation; series mostly up to 57.1 µM;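 note: kinase came from lysate of stimulated human HepG2 cells; signal reports phosphorylation of biotinylated GST-cJun 1-79 at Ser73 with 10 µM ATP; % is set by controls: 0 for no effect and ±100 for the full control effect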
# Procedure, shortened: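 Room-temperature AlphaScreen kinase assay; pre-activated HepG2 lysate as JNK3 source, biotin-GST-cJun(1-79) substrate, 10 uM ATP, compound 15 min preincubation.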
# [8] = target: 3',5'-cyclic-AMP phosphodiesterase 4B (Homo sapiens) (UniProt Q07343); test: qHTS Assay for Inhibitors of PDE-IV (AID 607; active = well fitted activation curve with a large enough effect in the main read-out, with a control signal flat, not every such curve was filed as active; note: % of control where 0% means no effect); conditions: HEK293 ACTOne CNG channel cells, membrane potential fluorescence; series mostly up to 22.9 µM
# Procedure, shortened: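 Cell-based read-out of cAMP via a modified cyclic nucleotide-gated channel and membrane potential dye (535/590 nm) in HEK293 cells expressing PDE4 endogenously. Compounds tested up to 22.9 uM final; 100 uM RO 20-1724 reference.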
# [9] = target: Cytochrome P450 2C19 (Homo sapiens) (UniProt P33261); test: qHTS Assay for Inhibitors and Substrates of Cytochrome P450 2C19 (AID 899; active = well fitted curve in the direction sought with a large enough effect; an effect the other way counts as inactive or inconclusive; note: nearly all actives have a fitted effect of over 60% in size; note: potency is the fitted concentration of half-maximal effect); conditions: recombinant CYP2C19, luciferin-H EGE luminescence; series mostly up to 57.1 µM
# Procedure, shortened: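 5nM enzyme + 10uM Luciferin-H EGE (=KM), 50mM KPO4; cpd pin-transferred, 10 min 37C; NADPH regen, 60 min 37C; stopped w/ luciferin detection reagent, 20 min; luminescence. Normalized to 57uM ketoconazole (AC100).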
# [10] = Primary qHTS for small molecule stabilizers of the endoplasmic reticulum resident proteome: Secreted ER Calcium Modulated Protein (SERCaMP) assay (AID 1508630; active = well fitted curve in the direction sought with a large enough effect; an effect the other way counts as inactive or inconclusive; note: % is set by controls: 0 for no effect and ±100 for the full control effect); conditions: SH-SY5Y GLuc-SERCaMP (Gaussia luciferase released on ER calcium loss) secretion, thapsigargin, luminescence; series mostly up to 38.4 µM
# Procedure, shortened: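 GLuc-SERCaMP-expressing SH-SY5Y cells, pretreated 16 h with compound, are challenged with thapsigargin to empty ER calcium stores; after 4 h, coelenterazine is added directly to the medium and luminescence is imaged.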
# [11] = Stat Signaling Pathway (AID 446); conditions: ME-180 SIE beta-lactamase reporter, IL-6 stimulated, 5 h; at 7.69 µM (top of the series) unless noted
# Procedure, shortened: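 Reporter line: ME-180 cervical carcinoma, SIE-beta-lactamase. Treatment: compound with 40 pM IL-6, 5 hrs, 37 C, in low-serum OPTI-MEM with 10 mM HEPES pH 7.3. Detection: 460/530 nm fluorescence.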
# [12] = target: Cytochrome P450 3A4 (Homo sapiens) (UniProt P08684); test: qHTS Assay for Inhibitors and Substrates of Cytochrome P450 3A4 (AID 884; active = well fitted curve in the direction sought with a large enough effect; an effect the other way counts as inactive or inconclusive; note: nearly all actives have a fitted effect of over 50% in size; note: potency is the fitted concentration of half-maximal effect); conditions: recombinant CYP3A4, Luciferin-PPXE luminescence; series mostly up to 57.1 µM
# Procedure, shortened: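 20 nM human CYP3A4 with 25 uM Luciferin-PPXE (at KM) in 200 mM KPO4, preincubated 10 min with compound; NADPH regeneration started a 60 min RT reaction. Luciferin detected by luminescence, normalized to 57 uM ketoconazole as full inhibition.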
# [13] = target: Cytochrome P450 3A4 (Homo sapiens) (UniProt P08684); test: qHTS Assay for Activators of Cytochrome P450 3A4 (AID 885; active = well fitted curve in the direction sought with a large enough effect; an effect the other way counts as inactive or inconclusive; note: nearly all actives have a fitted effect of over 65% in size); conditions: recombinant CYP3A4, Luciferin-PPXE luminescence, 60 min; series mostly up to 57.1 µM
# Procedure, shortened: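 Signal was normalized against complete inhibition by 57 uM ketoconazole. The reaction used 20nM CYP3A4 with 25uM Luciferin-PPXE, 10-min compound preincubation and a 60-min NADPH-supported step at RT.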
# [14] = qHTS Assay for Identification of Small Molecule Agonists for Hypoxia Response Element Signaling Pathway (AID 914; active = well fitted activation curve with a large enough effect in the signal ratio, with a control signal flat, not every such curve was filed as active; the % refers to the signal ratio; note: potency is the fitted concentration of half-maximal effect; for activation: % of control where 0% means no effect); conditions: ME-180 (cervical carcinoma) HRE-bla reporter, beta-lactamase ratio, CoCl2, 17 h; activation: hits give high values
# Procedure, shortened: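 Read-out: CCF4 FRET ratio of 460nm to 530nm emission (excitation 405nm) after 2.5 hours at room temperature, taken from HRE-bla ME-180 cells that had been exposed to compound and EC50 CoCl2 for 17 hours.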
# [15] = target: Cytochrome P450 2D6 (Homo sapiens) (UniProt P10635); test: qHTS Assay for Inhibitors and Substrates of Cytochrome P450 2D6 (AID 891; active = well fitted curve in the direction sought with a large enough effect; an effect the other way counts as inactive or inconclusive; note: potency is the fitted concentration of half-maximal effect; nearly all actives have a fitted effect of over 60% in size); conditions: recombinant CYP2D6, luciferin-ME EGE luminescence; series mostly up to 57.1 µM
# Procedure, shortened: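 Human CYP2D6 (5 nM) with 30 uM Luciferin-ME EGE (at Km) in 100 mM KPO4, compound preincubated 10 min, then NADPH regeneration system for 60 min at room temperature. Luciferin read by luminescence; normalized to 1.43 uM quinidine.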
# [16] = Confirmation and Secondary Assay for Modulators of Hemoglobin Beta Chain Splicing at IVS2 654 locus (AID 910; active = well fitted curve in the direction sought with a large enough effect; an effect the other way counts as inactive or inconclusive;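 note: HeLa cells stably carrying EGFP split by mutant beta-globin IVS2-654 intron; per-well total GFP intensity by laser scanning cytometry after 2-day treatment; % of control where 0% means no effect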); conditions: HeLa EGFP-654 splicing reporter, GFP fluorescence, 48 h; series mostly up to 38.3 µM
# Procedure, shortened: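 Readout: per-well total peak green fluorescence (488 nm ex, 500–520 nm em) from objects 5–250 µm, reflecting correct splicing of an EGFP-654 reporter. Compounds were applied for 2 days at 37 °C to overnight-plated HeLa EGFP-654 cells; controls were DMSO and 500 nM IVS2-654 PNA.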
# [17] = Confirmation and Secondary Assay for Modulators of Hemoglobin Beta Chain Splicing at IVS2 705 locus (AID 930; active = well fitted curve in the direction sought with a large enough effect; an effect the other way counts as inactive or inconclusive;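 note: HeLa cells stably expressing the EGFP-705 splicing reporter; GFP fluorescence per well restored by corrected splicing of the IVS2-705 intron in EGFP; % of control where 0% means no effect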); conditions: HeLa EGFP-705 splicing reporter, GFP fluorescence, 48 h; series mostly up to 38.3 µM
# Procedure, shortened: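 HeLa EGFP-705 reporter; 500 cells/well, o/n 37C 5% CO2; cpd 2 d; 488 ex/500-520 em laser scan; total peak GFP intensity/well. Ref: 500 nM […] antisense PNA.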
# [18] = target: Ubiquitin carboxyl-terminal hydrolase 1 (Homo sapiens) (UniProt O94782); test: Inhibitors of USP1/UAF1: Pilot qHTS (AID 504865; active = well fitted curve in the direction sought with a large enough effect; an effect the other way counts as inactive or inconclusive;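 note: rhodamine fluorescence freed from ubiquitin-rhodamine substrate followed over time; top concentration of the series differs between compounds; % is set by controls: 0 for no effect and ±100 for the full control effect; nearly all actives have a fitted effect of over 35% in size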); conditions: purified USP1/UAF1, Ub-rhodamine cleavage fluorescence; series mostly up to 54.9 µM
# Procedure, shortened: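 In 50mM HEPES pH 7.8 containing 0.5mM EDTA, 1mM TCEP, 0.1 mg/ml BSA and 0.01% Tween-20, 1nM USP1/UAF1 is exposed to compound for 15 min, then Ub-Rho (150nM final) is added and fluorescence is read over time.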
# Cytochrome P450 3A4 (Homo sapiens), sequence (P08684 whole entry, looked up): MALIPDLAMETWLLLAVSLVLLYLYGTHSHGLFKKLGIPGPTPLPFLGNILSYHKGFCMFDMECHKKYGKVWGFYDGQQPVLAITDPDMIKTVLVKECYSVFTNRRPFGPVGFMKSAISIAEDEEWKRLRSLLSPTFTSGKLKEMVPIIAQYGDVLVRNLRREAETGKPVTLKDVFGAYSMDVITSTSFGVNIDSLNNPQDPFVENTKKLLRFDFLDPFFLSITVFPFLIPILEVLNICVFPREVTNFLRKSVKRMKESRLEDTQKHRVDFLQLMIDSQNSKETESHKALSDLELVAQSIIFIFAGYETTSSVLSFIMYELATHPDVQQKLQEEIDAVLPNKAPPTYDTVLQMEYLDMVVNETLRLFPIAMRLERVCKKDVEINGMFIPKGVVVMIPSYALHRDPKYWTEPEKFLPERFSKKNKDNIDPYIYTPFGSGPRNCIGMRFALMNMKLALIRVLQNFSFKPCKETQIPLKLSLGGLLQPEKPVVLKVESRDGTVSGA
# Cytochrome P450 1A2 (Homo sapiens), sequence (P05177 whole entry, looked up): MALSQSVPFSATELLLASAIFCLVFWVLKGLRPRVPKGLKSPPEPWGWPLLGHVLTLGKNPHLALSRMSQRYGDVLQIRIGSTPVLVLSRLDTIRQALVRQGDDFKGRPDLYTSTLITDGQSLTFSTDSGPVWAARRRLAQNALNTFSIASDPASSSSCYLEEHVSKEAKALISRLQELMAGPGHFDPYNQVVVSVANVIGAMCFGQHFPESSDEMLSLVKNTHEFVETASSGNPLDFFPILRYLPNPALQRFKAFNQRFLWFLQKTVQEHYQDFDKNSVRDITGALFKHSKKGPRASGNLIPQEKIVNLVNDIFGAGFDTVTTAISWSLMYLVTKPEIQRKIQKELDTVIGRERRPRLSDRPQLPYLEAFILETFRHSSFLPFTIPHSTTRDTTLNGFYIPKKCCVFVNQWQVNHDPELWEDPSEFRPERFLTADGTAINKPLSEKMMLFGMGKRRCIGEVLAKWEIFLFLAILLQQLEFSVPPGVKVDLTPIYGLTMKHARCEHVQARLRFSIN
# 3',5'-cyclic-AMP phosphodiesterase 4B (Homo sapiens), sequence (Q07343 whole entry, looked up): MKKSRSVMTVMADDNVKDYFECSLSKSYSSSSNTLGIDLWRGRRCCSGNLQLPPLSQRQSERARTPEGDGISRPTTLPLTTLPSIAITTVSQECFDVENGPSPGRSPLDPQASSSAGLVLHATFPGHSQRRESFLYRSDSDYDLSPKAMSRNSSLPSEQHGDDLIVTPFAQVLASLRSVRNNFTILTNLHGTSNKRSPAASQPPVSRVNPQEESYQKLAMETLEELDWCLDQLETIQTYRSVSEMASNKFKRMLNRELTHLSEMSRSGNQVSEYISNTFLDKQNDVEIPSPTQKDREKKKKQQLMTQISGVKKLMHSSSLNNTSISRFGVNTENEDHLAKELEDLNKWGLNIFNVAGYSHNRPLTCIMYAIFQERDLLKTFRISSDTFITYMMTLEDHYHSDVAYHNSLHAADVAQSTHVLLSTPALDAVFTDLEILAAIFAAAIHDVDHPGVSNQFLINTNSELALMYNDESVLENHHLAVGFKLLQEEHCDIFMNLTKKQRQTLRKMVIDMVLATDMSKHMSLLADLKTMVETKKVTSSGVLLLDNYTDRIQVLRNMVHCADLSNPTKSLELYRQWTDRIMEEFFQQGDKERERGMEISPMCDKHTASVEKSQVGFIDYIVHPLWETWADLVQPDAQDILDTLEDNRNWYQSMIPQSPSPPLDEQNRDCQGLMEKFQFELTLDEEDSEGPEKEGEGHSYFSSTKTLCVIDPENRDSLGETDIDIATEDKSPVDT
# Lysosomal acid glucosylceramidase (Homo sapiens), sequence (P04062 whole entry, looked up): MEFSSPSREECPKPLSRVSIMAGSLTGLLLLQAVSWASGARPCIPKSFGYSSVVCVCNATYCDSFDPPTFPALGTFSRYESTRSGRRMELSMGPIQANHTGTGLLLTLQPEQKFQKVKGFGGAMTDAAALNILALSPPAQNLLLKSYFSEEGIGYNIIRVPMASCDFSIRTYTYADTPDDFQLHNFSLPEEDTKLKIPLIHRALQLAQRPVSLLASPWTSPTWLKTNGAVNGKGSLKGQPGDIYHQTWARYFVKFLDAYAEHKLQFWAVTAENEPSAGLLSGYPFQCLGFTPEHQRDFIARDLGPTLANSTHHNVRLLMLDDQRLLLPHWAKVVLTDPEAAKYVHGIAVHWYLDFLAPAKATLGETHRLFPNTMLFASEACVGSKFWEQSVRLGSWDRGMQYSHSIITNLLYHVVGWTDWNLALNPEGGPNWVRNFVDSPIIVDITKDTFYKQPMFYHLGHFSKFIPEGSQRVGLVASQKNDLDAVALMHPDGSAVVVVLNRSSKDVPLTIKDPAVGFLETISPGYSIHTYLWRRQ
# Glucocorticoid receptor (Homo sapiens), sequence (P04150 whole entry, looked up, the tested form may be a part): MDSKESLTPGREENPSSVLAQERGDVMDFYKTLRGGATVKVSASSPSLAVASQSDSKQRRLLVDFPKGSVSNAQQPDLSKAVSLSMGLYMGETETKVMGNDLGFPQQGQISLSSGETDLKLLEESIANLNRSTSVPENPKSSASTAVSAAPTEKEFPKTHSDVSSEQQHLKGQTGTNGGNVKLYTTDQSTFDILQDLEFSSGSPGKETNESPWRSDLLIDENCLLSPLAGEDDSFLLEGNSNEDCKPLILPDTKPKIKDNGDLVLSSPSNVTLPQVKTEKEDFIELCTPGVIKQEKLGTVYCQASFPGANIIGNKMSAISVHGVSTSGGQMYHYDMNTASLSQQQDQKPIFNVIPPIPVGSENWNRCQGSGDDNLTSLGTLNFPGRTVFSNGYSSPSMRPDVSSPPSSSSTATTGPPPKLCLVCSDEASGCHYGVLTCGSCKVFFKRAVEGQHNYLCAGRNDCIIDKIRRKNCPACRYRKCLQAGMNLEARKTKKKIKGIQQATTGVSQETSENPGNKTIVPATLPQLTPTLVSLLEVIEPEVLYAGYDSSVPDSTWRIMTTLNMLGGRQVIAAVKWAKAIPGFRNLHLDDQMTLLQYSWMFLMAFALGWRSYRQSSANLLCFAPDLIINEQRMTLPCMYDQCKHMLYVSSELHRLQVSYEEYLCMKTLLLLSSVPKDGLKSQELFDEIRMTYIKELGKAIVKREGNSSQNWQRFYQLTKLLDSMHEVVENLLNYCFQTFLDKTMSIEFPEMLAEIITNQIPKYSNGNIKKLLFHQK
# Cytochrome P450 2C19 (Homo sapiens), sequence (P33261 whole entry, looked up): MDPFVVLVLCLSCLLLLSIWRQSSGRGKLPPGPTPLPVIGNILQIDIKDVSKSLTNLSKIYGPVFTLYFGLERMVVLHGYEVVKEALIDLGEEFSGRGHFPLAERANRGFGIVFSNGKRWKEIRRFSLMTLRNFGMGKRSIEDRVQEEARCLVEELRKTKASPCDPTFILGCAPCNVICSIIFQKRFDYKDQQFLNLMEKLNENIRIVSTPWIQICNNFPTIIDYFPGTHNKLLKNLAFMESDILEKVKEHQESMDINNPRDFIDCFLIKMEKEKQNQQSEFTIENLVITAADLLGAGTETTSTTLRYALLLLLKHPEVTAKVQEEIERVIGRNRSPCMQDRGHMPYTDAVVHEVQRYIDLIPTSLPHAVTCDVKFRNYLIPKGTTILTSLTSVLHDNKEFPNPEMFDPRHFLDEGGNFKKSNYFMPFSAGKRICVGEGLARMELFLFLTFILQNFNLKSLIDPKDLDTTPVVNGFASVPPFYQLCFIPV
# Cytochrome P450 2D6 (Homo sapiens), sequence (P10635 whole entry, looked up): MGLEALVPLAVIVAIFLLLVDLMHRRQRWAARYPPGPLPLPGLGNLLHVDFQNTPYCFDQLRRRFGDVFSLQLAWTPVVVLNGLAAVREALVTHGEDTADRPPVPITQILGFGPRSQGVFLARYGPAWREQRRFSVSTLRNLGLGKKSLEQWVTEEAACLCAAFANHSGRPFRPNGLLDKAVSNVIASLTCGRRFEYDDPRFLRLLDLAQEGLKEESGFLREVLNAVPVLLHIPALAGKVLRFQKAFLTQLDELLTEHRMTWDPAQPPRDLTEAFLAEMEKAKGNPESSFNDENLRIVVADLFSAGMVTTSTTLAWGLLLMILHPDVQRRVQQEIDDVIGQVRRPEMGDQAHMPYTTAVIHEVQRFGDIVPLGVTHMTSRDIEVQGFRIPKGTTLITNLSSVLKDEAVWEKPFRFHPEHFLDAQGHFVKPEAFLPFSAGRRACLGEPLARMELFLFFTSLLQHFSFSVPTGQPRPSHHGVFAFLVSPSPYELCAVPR
# Ubiquitin carboxyl-terminal hydrolase 1 (Homo sapiens), sequence (O94782 whole entry, looked up): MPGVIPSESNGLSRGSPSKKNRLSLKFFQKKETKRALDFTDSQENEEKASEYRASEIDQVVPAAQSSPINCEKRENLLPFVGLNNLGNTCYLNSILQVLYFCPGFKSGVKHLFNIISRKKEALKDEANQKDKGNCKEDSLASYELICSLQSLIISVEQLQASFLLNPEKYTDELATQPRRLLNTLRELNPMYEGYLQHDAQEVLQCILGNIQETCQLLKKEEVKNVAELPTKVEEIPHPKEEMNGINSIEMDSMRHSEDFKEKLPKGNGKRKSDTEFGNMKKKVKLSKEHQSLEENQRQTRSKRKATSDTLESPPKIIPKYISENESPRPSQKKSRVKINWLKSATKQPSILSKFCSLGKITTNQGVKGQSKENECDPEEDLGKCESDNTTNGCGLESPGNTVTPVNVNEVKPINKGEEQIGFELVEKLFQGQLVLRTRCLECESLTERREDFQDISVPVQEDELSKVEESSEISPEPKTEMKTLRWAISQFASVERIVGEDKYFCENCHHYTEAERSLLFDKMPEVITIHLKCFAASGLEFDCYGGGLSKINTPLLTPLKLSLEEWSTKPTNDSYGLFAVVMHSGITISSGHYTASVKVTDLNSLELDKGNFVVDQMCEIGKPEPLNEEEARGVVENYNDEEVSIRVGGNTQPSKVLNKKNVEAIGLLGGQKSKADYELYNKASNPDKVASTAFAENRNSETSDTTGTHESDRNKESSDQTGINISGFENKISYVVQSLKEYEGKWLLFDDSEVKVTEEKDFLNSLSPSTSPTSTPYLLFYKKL
SMILES,Potency [1] [µM],"activity change, negative = inhibition [2]",Potency [3],"activity change, negative = inhibition [4]",Potency [5] [µM],Potency [6] [µM],Potency [7],Potency [8],Potency [9],outcome [10],"activity, negative = inhibition [11] [%]",Potency [12],Potency [13],Potency [14],Potency [15],Potency [16],outcome [17],Potency [18],activation [14] [%]
CN1CCN(c2ncc3nc(-c4ccc(Cl)cc4)c(=O)n(CCC#N)c3n2)CC1,> 11.4,130% [activator] (active),15.8 µM (active),214% [activator] (active),> 9.22,> 46,inactive,inactive,inactive,inactive,–,–,–,–,–,–,–,–,–
Cn1cccc1C(=O)N1CCC2(CC1)CCN(c1cccc(-c3ccccc3)c1)CC2,> 11.4,-12.9%,20 µM (active),16.5%,–,> 46,–,inactive,–,inactive,-8.63,–,–,–,–,–,–,–,–
COc1ccc(Oc2ncc3nc(-c4cccs4)c(=O)n(-c4ccccc4)c3n2)cc1,> 11.4,21.1%,3.16 µM (active),8.33%,> 9.22,> 46,inactive,inactive,–,inactive,–,2.51 µM (active),inactive,2.51 µM (active),–,–,–,–,–
COc1ccc(CNc2ncncc2-c2ccc3c(c2)OCO3)c(OC)c1,> 11.4,11.1%,0.501 µM (active),–,> 46,> 46,inactive,–,–,inactive,-6.57,0.126 µM (active),inactive,–,0.794 µM (active),inactive,inactive,inactive,–
COc1ccc(C(=O)N2CCC[C@@]3(CCN(c4cccc(-c5ccccc5)c4)C3)C2)cc1,> 11.4,8.11%,12.6 µM (active),-15.1%,–,> 46,–,–,7.94 µM (active),inactive,-9.84,3.16 µM (active),inactive,–,–,–,–,–,–
O=C(Nc1cccc(F)c1)N1CCC2(CC1)CCN(C(=O)c1ccco1)CC2,> 11.4,-3.88%,inactive,4.6%,–,> 46,inactive,–,–,inactive,4.97,inactive,–,–,–,–,–,–,–
N#Cc1cccc(NC(=O)N2CCCC3(CCN(C(=O)c4cnccn4)CC3)C2)c1,> 11.4,-1.03%,20 µM (active),-9.23%,–,> 46,inactive,–,–,inactive,0.635,–,inactive,–,–,–,–,–,0.071
